Measurements: PubChem BioAssay (NCATS)
Inconclusive results are not listed. Where a call stands in place of a potency, no number is given. Calls of active or inactive are those of the source. The call rests on the fitted dose curve; in most records, active means well fitted inhibition curve with a large enough effect; inconclusive means small, poorly fitted or top-dose-only effect; inactive means flat fitted curve, though single readings scatter.

Target: Ubiquitin carboxyl-terminal hydrolase 1 (Homo sapiens) (UniProt O94782)
Experiment: Inhibitors of USP1/UAF1: Pilot qHTS (AID 504865);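 further: rhodamine fluorescence freed from ubiquitin-rhodamine substrate followed over time; top concentration of the series differs between compounds; nearly all actives have a fitted effect of over 35% in size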
Summary of the method: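 In 50mM HEPES pH 7.8 containing 0.5mM EDTA, 1mM TCEP, 0.1 mg/ml BSA and 0.01% Tween-20, 1nM USP1/UAF1 is exposed to compound for 15 min, then Ub-Rho (150nM final) is added and fluorescence is read over time.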

Chain of Ubiquitin carboxyl-terminal hydrolase 1 (Homo sapiens) (O94782 whole entry, looked up): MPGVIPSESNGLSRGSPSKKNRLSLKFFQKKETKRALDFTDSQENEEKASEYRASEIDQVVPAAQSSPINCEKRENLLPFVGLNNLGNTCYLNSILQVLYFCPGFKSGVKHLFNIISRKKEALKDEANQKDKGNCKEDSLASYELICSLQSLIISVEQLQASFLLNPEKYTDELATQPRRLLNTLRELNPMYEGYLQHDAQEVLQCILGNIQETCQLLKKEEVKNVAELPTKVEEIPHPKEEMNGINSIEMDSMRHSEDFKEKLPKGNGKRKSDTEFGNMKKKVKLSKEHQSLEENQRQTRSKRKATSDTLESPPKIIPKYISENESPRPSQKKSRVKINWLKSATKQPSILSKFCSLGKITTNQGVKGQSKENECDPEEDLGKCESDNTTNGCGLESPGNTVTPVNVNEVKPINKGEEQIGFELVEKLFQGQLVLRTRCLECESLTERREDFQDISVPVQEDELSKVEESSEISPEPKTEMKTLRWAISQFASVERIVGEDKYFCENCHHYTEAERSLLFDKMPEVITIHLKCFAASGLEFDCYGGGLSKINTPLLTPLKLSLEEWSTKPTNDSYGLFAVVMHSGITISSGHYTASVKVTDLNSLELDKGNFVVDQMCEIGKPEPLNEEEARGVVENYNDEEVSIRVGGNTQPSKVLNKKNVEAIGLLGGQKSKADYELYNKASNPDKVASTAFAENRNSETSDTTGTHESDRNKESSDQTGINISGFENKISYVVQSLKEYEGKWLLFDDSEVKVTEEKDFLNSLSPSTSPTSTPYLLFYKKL

Row | Structure (SMILES) | Potency
1 | C[N+]1(C)[C@@H]2CC(OC(=O)C(O)(c3cccs3)c3cccs3)C[C@H]1[C@@H]1O[C@@H]12 (stereo not given in full) | inactive
2 | COc1cc2c(cc1OC)[C@@H](Cc1cc(OC)c(OC)c(OC)c1)[N+](C)(CCCOC(=O)CC/C=C/CCC(=O)OCCC[N+]1(C)CCc3cc(OC)c(OC)cc3[C@H]1Cc1cc(OC)c(OC)c(OC)c1)CC2 (stereo not given in full) | inactive
3 | CN1C(=O)OC(C)(C)C1=O | inactive
4 | N[C@H](CC(=O)O)C(=O)O | inactive
5 | COc1ccc(/C=C/C(=O)O)cc1 | inactive
